The results in this text go back to the supplement of paper PMC12645437, “Orthogonal IMiD-Degron Pairs Induce Selective Protein Degradation in Cells” (ACS Chemical Biology, 2025).

In all, about 8,300 sequences were measured (“log2 fold change of degron read counts, EGFP-low vs EGFP+ sorted cells (limma voom), compound-induced degradation”: median about -1.1, highest 2% from about 3.2 on). The sample as a whole holds a higher share of the highest values than the screen did.

This experiment has as its target T1, CRBN, Q96SW2.
T1 chain: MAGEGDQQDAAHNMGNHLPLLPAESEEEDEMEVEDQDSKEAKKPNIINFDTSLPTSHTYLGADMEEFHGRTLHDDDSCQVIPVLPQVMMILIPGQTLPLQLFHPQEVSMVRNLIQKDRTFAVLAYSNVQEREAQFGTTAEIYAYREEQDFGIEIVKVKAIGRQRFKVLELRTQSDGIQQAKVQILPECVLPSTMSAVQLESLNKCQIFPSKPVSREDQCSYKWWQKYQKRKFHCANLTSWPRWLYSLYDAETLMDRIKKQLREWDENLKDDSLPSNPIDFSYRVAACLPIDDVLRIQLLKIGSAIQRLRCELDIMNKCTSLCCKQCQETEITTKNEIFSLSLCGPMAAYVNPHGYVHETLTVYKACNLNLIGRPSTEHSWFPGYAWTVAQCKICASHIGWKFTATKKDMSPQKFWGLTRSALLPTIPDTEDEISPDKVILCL
Nature of the experiment: log2 fold change of degron read counts, EGFP-low vs EGFP+ sorted cells (limma voom), compound-induced degradation; higher = more compound-induced degradation of the degron-EGFP fusion; degrons are variants of IKZF1/3 zinc finger 2; compound dose not given here. The note with it: Jurkat, 18 h. As for the experimental part:
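Pooled library of 8380 IKZF3 ZF2 degron mutants (positions 146-167 varied within the IKZF3 130-189 degron; only the varied core is printed, flanks not printed) fused to EGFP with IRES-mCherry, lentivirally expressed in Jurkat cells. mCherry+ cells were treated with one IMiD compound for 18 h (dose not stated) and FACS-sorted into EGFP-low and EGFP+ populations. Degron sequences were counted by NGS, and log2FC (EGFP-low vs EGFP+) was estimated by limma voom over 3 biological replicates.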

Setting [1] is: compound: compound 19 (5-tert-butyl-thalidomide).
[2] abbreviates: compound: compound 22 (5-morpholino-thalidomide).
[3] abbreviates: compound: compound 33 (diphenyl IMiD analogue).
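Note: pooled lentiviral library of zinc finger degron-EGFP fusions in mCherry-positive Jurkat cells, FACS-sorted after compound exposure, with degron abundance counted by next-generation sequencing.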

B1: 46F_47D_49E_50V_52G_53A_54Y_55F_67L_, Q9UKT9 (peptide)
chain: FDCEVCGAYFTQKGNLLRHIKL
For the sequence B1, the “log2 fold change of degron read counts” value reads like this: under setting [1], -0.638; under setting [2], -1.5; under setting [3], -0.115; (compound: thalidomide) -0.462.

B2: 46L_47V_49N_50Q_52G_53F_54T_55C_67L_, Q9UKT9 (peptide)
chain: LVCNQCGFTCTQKGNLLRHIKL
Turning to B2, the “log2 fold change of degron read counts” value reads like this: under setting [1], -2.33; under setting [2], -3.26; under setting [3], -0.847; (compound: thalidomide) -1.21.

B3: 46F_47L_49N_50Q_52G_53H_54S_55F_67L_, Q9UKT9 (peptide)
chain: FLCNQCGHSFTQKGNLLRHIKL
For the sequence B3, the “log2 fold change of degron read counts” value is -2.63 under setting [1], -2.99 under setting [2], -3.12 under setting [3] and -2.74 (compound: thalidomide).

B4: 46F_47A_49E_50I_52G_53R_54I_55F_67L_, Q9UKT9 (peptide)
chain: FACEICGRIFTQKGNLLRHIKL
On to B4, for which the “log2 fold change of degron read counts” value by setting is: under setting [1], 0.366; under setting [2], -1.59; under setting [3], -1.49; (compound: thalidomide) -1.01.

B5: 46F_47V_49D_50I_52G_53A_54N_55F_67L_, Q9UKT9 (peptide)
chain: FVCDICGANFTQKGNLLRHIKL
As to B5, the “log2 fold change of degron read counts” value is, setting by setting: under setting [1], -0.564; under setting [2], 1.47; under setting [3], 0.815; (compound: thalidomide) 1.12.

B6: 46F_47K_49P_50I_52G_53R_54Q_55F_67L_, Q9UKT9 (peptide)
chain: FKCPICGRQFTQKGNLLRHIKL
In the case of B6, the “log2 fold change of degron read counts” value reads like this: under setting [1], -2.24; under setting [2], -2.58; under setting [3], -2.12; (compound: thalidomide) -0.821.

B7: 46L_47R_49P_50I_52G_53F_54S_55C_67L_, Q9UKT9 (peptide)
chain: LRCPICGFSCTQKGNLLRHIKL
With B7, the “log2 fold change of degron read counts” value by setting is: under setting [1], 2.24; under setting [2], 1.9; under setting [3], 2.44; (compound: thalidomide) 2.71.

B8: 46L_47V_49P_50I_52G_53F_54S_55C_67L_, Q9UKT9 (peptide)
chain: LVCPICGFSCTQKGNLLRHIKL
Regarding B8, the “log2 fold change of degron read counts” value came out at 2.25 under setting [1], 3.63 under setting [2], 2.38 under setting [3] and 3.59 (compound: thalidomide).

B9: 46L_47N_49P_50I_52G_53F_54S_55C_67L_, Q9UKT9 (peptide)
chain: LNCPICGFSCTQKGNLLRHIKL
With B9, the “log2 fold change of degron read counts” value by setting is: under setting [1], 2.9; under setting [2], 2.01; under setting [3], 1.38; (compound: thalidomide) 2.

B10: 46L_47C_49P_50I_52G_53F_54S_55C_67L_, Q9UKT9 (peptide)
chain: LCCPICGFSCTQKGNLLRHIKL
For the sequence B10, the “log2 fold change of degron read counts” value amounted to 2.83 under setting [1], 3.15 under setting [2], 3 under setting [3] and 3.11 (compound: thalidomide).

B11: 46L_47F_49P_50I_52G_53F_54S_55C_67L_, Q9UKT9 (peptide)
chain: LFCPICGFSCTQKGNLLRHIKL
Consider B11, for which the “log2 fold change of degron read counts” value reads like this: under setting [1], 3.55; under setting [2], 3.56; under setting [3], 2.79; (compound: thalidomide) 2.78.

B12: 46L_47F_49P_50I_52G_53F_54E_55C_67L_, Q9UKT9 (peptide)
chain: LFCPICGFECTQKGNLLRHIKL
Consider B12, for which the “log2 fold change of degron read counts” value was found to be 2.8 under setting [1], 2.89 under setting [2], 1.47 under setting [3] and 0.989 (compound: thalidomide).

B13: 46F_47Q_49E_50I_52G_53R_54N_55F_67L_, Q9UKT9 (peptide)
chain: FQCEICGRNFTQKGNLLRHIKL
In the case of B13, the “log2 fold change of degron read counts” value reads like this: under setting [1], -2.38; under setting [2], -2.7; under setting [3], -0.772; (compound: thalidomide) 0.915.

B14: 46F_47A_49P_50Q_52G_53A_54H_55F_67L_, Q9UKT9 (peptide)
chain: FACPQCGAHFTQKGNLLRHIKL
B14: the “log2 fold change of degron read counts” value under setting [1] worked out at 0.167, the “log2 fold change of degron read counts” value under setting [2] was -2, the “log2 fold change of degron read counts” value under setting [3] was -1.13 and the “log2 fold change of degron read counts” value (compound: thalidomide) was -1.72.

B15: 46F_47R_49P_50Q_52G_53A_54Y_55F_67L_, Q9UKT9 (peptide)
chain: FRCPQCGAYFTQKGNLLRHIKL
With B15, the “log2 fold change of degron read counts” value was -1.85 under setting [1], -1.73 under setting [2], -0.273 under setting [3] and -0.427 (compound: thalidomide).

B16: 46F_47V_49N_50I_52G_53A_54P_55F_67L_, Q9UKT9 (peptide)
chain: FVCNICGAPFTQKGNLLRHIKL
Regarding B16, the “log2 fold change of degron read counts” value by setting is: under setting [1], 1.87; under setting [2], 3.32; under setting [3], 2.44; (compound: thalidomide) 3.33.

B17: 46F_47R_49N_50I_52G_53A_54P_55F_67L_, Q9UKT9 (peptide)
chain: FRCNICGAPFTQKGNLLRHIKL
In the case of B17, the “log2 fold change of degron read counts” value runs as follows: under setting [1], 2.88; under setting [2], 3.49; under setting [3], 3.05; (compound: thalidomide) 3.38.

B18: 46F_47V_49N_50Q_52G_53A_54P_55F_67L_, Q9UKT9 (peptide)
chain: FVCNQCGAPFTQKGNLLRHIKL
Take B18: the “log2 fold change of degron read counts” value was -1.48 under setting [1], 0.603 under setting [2], -0.000403 under setting [3] and 0.468 (compound: thalidomide).

B19: 46F_47L_49N_50I_52G_53A_54P_55F_67L_, Q9UKT9 (peptide)
chain: FLCNICGAPFTQKGNLLRHIKL
For the sequence B19, the “log2 fold change of degron read counts” value is, setting by setting: under setting [1], 1.46; under setting [2], 1.8; under setting [3], 2.1; (compound: thalidomide) 2.49.

B20: 46F_47T_49N_50I_52G_53A_54P_55F_67L_, Q9UKT9 (peptide)
chain: FTCNICGAPFTQKGNLLRHIKL
For the sequence B20, the “log2 fold change of degron read counts” value turned out to be 2.03 under setting [1], 3.03 under setting [2], 2.21 under setting [3] and 2.73 (compound: thalidomide).

B21: 46F_47Y_49N_50I_52G_53A_54P_55F_67L_, Q9UKT9 (peptide)
chain: FYCNICGAPFTQKGNLLRHIKL
For the sequence B21, the “log2 fold change of degron read counts” value is, setting by setting: under setting [1], 3.87; under setting [2], 3.54; under setting [3], 2.43; (compound: thalidomide) 1.04.

B22: 46F_47E_49N_50I_52G_53A_54P_55F_67L_, Q9UKT9 (peptide)
chain: FECNICGAPFTQKGNLLRHIKL
Regarding B22, the “log2 fold change of degron read counts” value under setting [1] came to 0.92, the “log2 fold change of degron read counts” value under setting [2] was -1.22, the “log2 fold change of degron read counts” value under setting [3] stood at 0.793 and the “log2 fold change of degron read counts” value (compound: thalidomide) was found to be 1.96.

B23: 46F_47I_49N_50I_52G_53A_54P_55F_67L_, Q9UKT9 (peptide)
chain: FICNICGAPFTQKGNLLRHIKL
For B23, the “log2 fold change of degron read counts” value stood at 1.31 under setting [1], 3.43 under setting [2], 2.32 under setting [3] and 2.76 (compound: thalidomide).

B24: 46F_47N_49N_50I_52G_53A_54P_55F_67L_, Q9UKT9 (peptide)
chain: FNCNICGAPFTQKGNLLRHIKL
Take B24: the “log2 fold change of degron read counts” value under setting [1] is 3.04, the “log2 fold change of degron read counts” value under setting [2] came to 1.9, the “log2 fold change of degron read counts” value under setting [3] came to 0.574 and the “log2 fold change of degron read counts” value (compound: thalidomide) worked out at 0.97.

B25: 46F_47R_49E_50I_52G_53R_54P_55F_67L_, Q9UKT9 (peptide)
chain: FRCEICGRPFTQKGNLLRHIKL
For B25, the “log2 fold change of degron read counts” value by setting is: under setting [1], -0.208; under setting [2], 1.72; under setting [3], 2.22; (compound: thalidomide) 2.06.

B26: 46F_47N_49P_50I_52G_53H_54T_55F_67L_, Q9UKT9 (peptide)
chain: FNCPICGHTFTQKGNLLRHIKL
Turning to B26, the “log2 fold change of degron read counts” value was -2.31 under setting [1], -2.29 under setting [2], -2.08 under setting [3] and -2.24 (compound: thalidomide).

B27: 46F_47F_49E_50I_52G_53R_54S_55F_67L_, Q9UKT9 (peptide)
chain: FFCEICGRSFTQKGNLLRHIKL
Consider B27, for which the “log2 fold change of degron read counts” value is 0.599 under setting [1], 0.147 under setting [2], -0.0546 under setting [3] and -0.893 (compound: thalidomide).

B28: 46F_47N_49E_50Q_52G_53A_54C_55F_67L_, Q9UKT9 (peptide)
chain: FNCEQCGACFTQKGNLLRHIKL
Take B28: the “log2 fold change of degron read counts” value under setting [1] was -1.28, the “log2 fold change of degron read counts” value under setting [2] was -2.78, the “log2 fold change of degron read counts” value under setting [3] was -2.07 and the “log2 fold change of degron read counts” value (compound: thalidomide) was -2.41.
